What all share (type): functional
In experiment [1] the target is Solute carrier family 2, facilitated glucose transporter member 1 (Homo sapiens) (UniProt P11166). Nature of the experiment: ST_JUDE_LEISH: Cytotoxicity at 2uM final concentration against transgenic Leishmania Mexicana promastigotes LmGLUT1 that are glucose transport deficient and complemented with the human glucose transporter GLUT1. Activity is measured by DNA content using SYBR green in vitro.

Experiment [2] has as its target Hexose transporter 1 (Plasmodium falciparum) (UniProt O97467). The experiment in a line: ST_JUDE_LEISH: Cytotoxicity at 2uM final concentration against transgenic Leishmania Mexicana promastigotes LmPfHT that are glucose transport deficient and complemented with the Plasmodium falciparum hexose transporter. Activity is measured by DNA content using SYBR green in vitro.

The target in experiment [3] is Glucose transporter (Leishmania mexicana) (UniProt O61059). Nature of the experiment: ST_JUDE_LEISH: Cytotoxicity at 2uM final concentration against transgenic Leishmania Mexicana promastigotes LmGT2 that are glucose transport deficient and complemented with the L. Mexicana glucose transporter 2. Activity is measured by DNA content using SYBR green in vitro.

Chain of Solute carrier family 2, facilitated glucose transporter member 1 (Homo sapiens) (P11166 whole entry): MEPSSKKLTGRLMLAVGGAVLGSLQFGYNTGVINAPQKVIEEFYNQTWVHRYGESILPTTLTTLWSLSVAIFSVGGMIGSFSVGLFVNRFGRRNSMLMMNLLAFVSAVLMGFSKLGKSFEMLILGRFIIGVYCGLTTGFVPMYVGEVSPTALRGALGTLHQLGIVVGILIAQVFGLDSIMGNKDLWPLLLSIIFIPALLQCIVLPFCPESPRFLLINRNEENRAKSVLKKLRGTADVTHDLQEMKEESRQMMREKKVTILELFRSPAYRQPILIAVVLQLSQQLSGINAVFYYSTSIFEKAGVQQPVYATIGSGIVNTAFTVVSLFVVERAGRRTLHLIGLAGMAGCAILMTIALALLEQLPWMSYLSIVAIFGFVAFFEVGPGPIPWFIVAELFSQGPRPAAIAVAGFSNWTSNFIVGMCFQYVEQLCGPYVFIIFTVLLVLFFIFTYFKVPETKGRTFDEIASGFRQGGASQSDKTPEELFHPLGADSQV

By inhibition is commonly meant the change of the read-out against control, counted positive when it falls. `CCNc1cc(C)nc(Nc2ccc(NC(=O)c3c(F)cccc3Cl)cc2)n1`: the inhibition in experiment [1] worked out at 10.6%; in experiment [2] it was 11%; in experiment [3], 2.56%.

As to `COc1ccc(C2C(C(=O)Nc3cc(C)ccc3OC)c3ccccc3C(=O)N2C)cc1` (stereo unspecified), the inhibition was found to be 5.62% in experiment [1], 5.84% in experiment [2] and 1.74% in experiment [3].

For `CN1CCN(c2ccc(Nc3nc(N)c4ccn(C5CCC5)c4n3)cc2)CC1`, the inhibition in experiment [1] is 4.19%; in experiment [2] it was 4.27%; in experiment [3], 2.97%.

As for `Cn1ccc2c3c(N)nc(N)nc3ccc21`, the inhibition in experiment [1] is 0.43%; in experiment [2], 1.8%; in experiment [3], 1.34%.

Consider `CC(=O)Nc1nc(C(=O)Nc2ccc(-c3cccc(-c4nc5cccc(C)c5[nH]4)c3)cc2)cs1`, for which the values for the inhibition in experiment [1], in experiment [2] and in experiment [3] were 8.57%, 9.26% and 5.38%, respectively.

`O=C(Nc1cccc(-c2nn3ccccc3c2-c2ccnc(Nc3ccc(-c4cc[nH]n4)cc3)n2)c1)c1c(F)cccc1F`: the inhibition amounted to 6.17% in experiment [1], 10.3% in experiment [2] and 1.44% in experiment [3].

`COc1ccc(C2(CNCC(O)c3cccc([N+](=O)[O-])c3)CCCCC2)cc1OC` (stereo unspecified): the inhibition in experiment [1] worked out at 1.34%; in experiment [2], 2.95%; in experiment [3] it was 0.33%.

Turning to `O=C(Nc1ccc(Cl)c(Cl)c1)N1CCC(NCc2cccc([N+](=O)[O-])c2)CC1`, the inhibition in experiment [1] turned out to be 4.54%; in experiment [2], 1.1%; in experiment [3], 3.26%.

With `Cn1c(NC2CCN(CC3CCN(C(=O)/C=C/c4ccc(Cl)c(Cl)c4)CC3)CC2)nc2ccccc21`, the inhibition in experiment [1] is 49.9%; in experiment [2] it was 13.8%; in experiment [3], 81.9%.

For `CS(=O)(=O)c1ccc2[nH]c(-c3cc(-c4cccc(F)c4)cnc3N)nc2c1`, the inhibition in experiment [1] came out at 5.71%; in experiment [2] it was 3.53%; in experiment [3] it was 3.04%.

For the molecule `COc1cc2nc(NCCCN3CCCCC3)nc(NCc3ccccc3)c2cc1OC`, the inhibition in experiment [1] was 2.96%; in experiment [2] it was 4.73%; in experiment [3], -0.35%.

Take `CCCCNC(=O)[C@H](Cc1ccccc1)NC(=O)c1ccc(O)c(-c2ccc(Cl)c(Cl)c2)c1`: the results for the inhibition in experiment [1], in experiment [2] and in experiment [3] were 6.46%, 2.06% and 3.71%, respectively.

With `C=C[C@H]1CN(CCCCCCC)CC[C@H]1CC(=O)Nc1cnnc2ccc(OC)cc12`, the figures for the inhibition in experiment [1], in experiment [2] and in experiment [3] were 1.79%, 0.25% and 4.78%, respectively.

In the case of `C=CCc1cc(Br)ccc1OCCCON1C(N)=NC(N)=NC1(C)C`, the inhibition was determined as 19.1% in experiment [1], 27.3% in experiment [2] and 17.7% in experiment [3].

As to `Cc1cnccc1/C=C/c1cccc(OCCN2CCc3ccc(S(C)(=O)=O)cc3CC2)c1`, the inhibition is 1.95% in experiment [1], 2.77% in experiment [2] and 1.68% in experiment [3].

Take `Cc1cc(N[C@@H](Cc2ccccc2)C(=O)NCc2cccs2)nc(NCCc2cccnc2)n1`: the inhibition in experiment [1] was 1.39%; in experiment [2], 1.61%; in experiment [3] it was 1.02%.

For `CC(CCc1ccccc1)NCC(O)c1ccc2c3c(cccc13)S(=O)(=O)N2C` (stereo unspecified), the inhibition turned out to be 5.47% in experiment [1], 5.04% in experiment [2] and 4.71% in experiment [3].

As for `CN1Cc2ccc(NS(=O)(=O)c3ccc(-c4ccoc4)cc3)cc2C1`, the results for the inhibition in experiment [1], in experiment [2] and in experiment [3] were -2.45%, -1.72% and -3.6%, respectively.

As for `c1ccc(CNCc2cccc(-c3ccc(-c4nc5ccccc5[nH]4)s3)c2)cc1`, the inhibition in experiment [1] was found to be 4.03%; in experiment [2], 3.45%; in experiment [3], 3.41%.

With `CC(C)NCc1ccc(-c2cccc(-c3nc4ccccc4[nH]3)c2)cc1`, the inhibition in experiment [1] turned out to be 13.3%; in experiment [2], 11.8%; in experiment [3], 10.3%.

For `Cc1c(CNCCCNc2nc3cscc3[nH]2)sc(C(F)F)c1Br`, the inhibition in experiment [1] worked out at 6.65%; in experiment [2] it was 4.46%; in experiment [3] it was 2.43%.

Regarding `O=C(Nc1ccc(F)c(F)c1)c1ccc(CN2CCCN(Cc3cccc(F)c3)CC2)cc1`, the inhibition is 0.07% in experiment [1], -0.34% in experiment [2] and 1.29% in experiment [3].

As to `CCCCCCN1CCC(NCc2ccc(CN(C)C)cc2)CC1`, the inhibition in experiment [1] is 0.45%; in experiment [2], 2.27%; in experiment [3] it was -7.52%.

With `Cc1cc(NC2CCN(Cc3ccccc3)CC2)nc(NCCCCc2ccccc2)n1`, the inhibition in experiment [1] was determined as 23.4%; in experiment [2] it was 17.5%; in experiment [3], 4.87%.

Consider `Cc1cccc2nc(-c3cccc(-c4cccc(NC(=O)C(C)CN5CCN(C)CC5)c4)c3)[nH]c12` (stereo unspecified), for which the inhibition in experiment [1] amounted to 1.94%; in experiment [2], 1.44%; in experiment [3] it was 5.8%.

Turning to `COC(=O)c1cc(C(O)CNC(C)CCc2cccc(F)c2)ccc1O` (stereo unspecified), the inhibition in experiment [1] came out at 2.72%; in experiment [2], 2.7%; in experiment [3] it was 2.89%.

Take `O=C(/C=C/c1ccc(Cl)c(Cl)c1)NCCCCCN1CCC(NC(=O)Nc2cc(F)cc(F)c2)CC1`: the inhibition in experiment [1] is -0.2%; in experiment [2] it was 1.46%; in experiment [3], 4.15%.

Regarding `Cc1cc(O)c(CN2CCN(Cc3cccs3)CC2)cc1C(C)C`, the inhibition is -0.44% in experiment [1], 0.02% in experiment [2] and 2.94% in experiment [3].

For `COc1ccc(COc2c(OC)cc(Cc3cnc(N)nc3N)cc2OC)cc1`, the inhibition in experiment [1] turned out to be 5.65%; in experiment [2] it was 5.76%; in experiment [3], 6.57%.

As for `Cc1ccc(-c2cnc3[nH]cc(-c4ccc(C(=O)O)c(C)c4)c3c2)cc1C`, the inhibition in experiment [1] worked out at 1.15%; in experiment [2], 1.14%; in experiment [3] it was 1.64%.

Turning to `Cc1cc2nc(-c3ccc(C(=O)NCc4cccc(F)c4)cc3)[nH]c2cc1C`, the inhibition was -0.23% in experiment [1], 0.73% in experiment [2] and -1.73% in experiment [3].

For the molecule `Cc1ccc(Nc2nc3cc(Nc4ccnc(Nc5ccc(CS(C)(=O)=O)cc5)n4)ccc3o2)cc1`, the inhibition in experiment [1] turned out to be 9.35%; in experiment [2], 9.37%; in experiment [3] it was 5.97%.

Regarding `Cc1cc(OCC2CCCN(c3ncc(C(=O)NC4CC4)cc3Cl)C2)ccc1F` (stereo unspecified), the inhibition in experiment [1] was 0.51%; in experiment [2], 1.78%; in experiment [3], 0.81%.

On to `Cc1cc(N)c2cc(NC(=O)c3cc4ccccc4s3)ccc2n1`, for which the inhibition in experiment [1] is -0.05%; in experiment [2], -1.3%; in experiment [3] it was -0.52%.

As to `Cc1cc(N2CCCC2)nc(Nc2ccc(NC(=O)C(C)C)cc2)n1`, the inhibition was 5.62% in experiment [1], 2.73% in experiment [2] and -6.48% in experiment [3].

With `O=C(NCCN1CCC(c2ccncc2)CC1)c1ccc(Nc2nccc(Nc3ccc(Oc4ccccc4)cc3)n2)cc1`, the figures for the inhibition in experiment [1], in experiment [2] and in experiment [3] were -0.62%, -0.94% and -1.34%, respectively.

Turning to `COc1ccc(CN2CCC(CNCCc3ccccc3Cl)CC2)cc1`, the inhibition came to 19.2% in experiment [1], 11.1% in experiment [2] and 12.5% in experiment [3].
